# High-throughput results from PubChem BioAssay.
# FBW7 activator: human FBW7 E3 ligase activation, primary screen; Q969H0; AlphaScreen FBW7–phospho-cyclin E peptide binding, activator screen; 650,000 compounds, 0.13% hits; normalized activity (activation), % at 26.1 µM; AID 1259310; in the data active = normalized activity above about 1.9%;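 also: purified mutant Fbw7 with reduced substrate affinity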
# TEAD-YAP block: TEAD-YAP interaction inhibition. HEK-TIYL cells, TEAD-Gal4/YAP UAS-luciferase luminescence. inhibition, % at 9.12 µM. 640,000 compounds, 1.4% hits. AID 1259422; in the data active = inhibition above about 32%;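 also: 0% = median of test compound wells and 100% = reference inhibitor wells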
# GPR151 activ: activates the human receptor GPR151 | Q8TDV0 | PathHunter beta-arrestin GPR151 cells, luminescence | activation, % at 11.2 µM | 650,000 compounds, 1% hits; in the data active = activation above about 4.9%;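 also: 0% = median of compound wells and 100% = cells with positive control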
# MITF primary: inhibitors of human MITF. O75030. inhibition, % at 2.6 µM. 650,000 compounds, 0.91% hits. AID 1259374. AlphaScreen MITF homodimerization, bead proximity signal; in the data active = inhibition above about 50%;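 also: 0% = vehicle wells with protein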
# Target sequence (O75030 whole entry, looked up): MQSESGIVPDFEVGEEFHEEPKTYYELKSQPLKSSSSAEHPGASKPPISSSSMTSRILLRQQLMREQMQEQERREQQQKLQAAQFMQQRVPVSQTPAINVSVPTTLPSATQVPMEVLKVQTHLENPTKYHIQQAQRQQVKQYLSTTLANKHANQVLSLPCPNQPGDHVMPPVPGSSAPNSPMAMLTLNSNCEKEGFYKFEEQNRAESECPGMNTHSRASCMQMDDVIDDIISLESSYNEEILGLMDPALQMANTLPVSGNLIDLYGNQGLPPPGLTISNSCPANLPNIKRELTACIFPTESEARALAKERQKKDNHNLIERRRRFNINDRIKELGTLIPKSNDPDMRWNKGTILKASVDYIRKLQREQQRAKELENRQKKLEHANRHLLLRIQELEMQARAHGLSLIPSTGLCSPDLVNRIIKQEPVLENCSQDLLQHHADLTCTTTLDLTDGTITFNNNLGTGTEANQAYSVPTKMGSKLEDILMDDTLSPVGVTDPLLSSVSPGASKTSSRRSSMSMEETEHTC
# MITF inh conf: confirmation of human MITF inhibitors. shares compounds with MITF primary. inhibition, % at 2.6 µM. AlphaScreen MITF homodimerization, biotin/His-MITF beads. 4,700 compounds, 16% hits;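 active = inhibition above a cutoff derived from the DMSO control wells, cut at about 28% in these data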;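 also: 0% = MITF dimer wells with DMSO only; inhibitors lower the bead chemiluminescence by keeping MITF from dimerizing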
# AlphaScreen DR: AlphaScreen optical interference, dose response counter-screen. shares compounds with MITF primary. AlphaScreen optical interference counterscreen, cell-free. IC50, µM. 480 compounds, 6% hits. AID 1259373; call rule not given here
# AlphaScreen intf2: AlphaScreen optical interference, counter-screen. shares compounds with MITF primary. LysRS AlphaScreen counterscreen, signal interference, triplicate. inhibition, % at 2.6 µM. 4,700 compounds, 7.6% hits. AID 1259376;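 active = inhibition above a cutoff derived from the DMSO control wells, cut at about 30% in these data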
# The depositor's hits bear a star; / = no result given; ! = not confirmed by another sample. Hits are enriched below; roughly 3.4% of the tested compounds scored in any of these assays.
SMILES,FBW7 activator,TEAD-YAP block,GPR151 activ,MITF primary,MITF inh conf,AlphaScreen intf2,others
O=C1CC(N2CCN(c3ccc(Cl)cc3)CC2)C(=O)N1CCc1ccccc1 (stereo unspecified),0,-8,1,53*,-4,-2,
Cc1ncc([N+](=O)[O-])n1Cc1ccc(F)cc1,0,1,0,9,/,/,
CCOc1ccc(/C(O)=C2/C(=O)C(=O)N(Cc3cccnc3)C2c2ccc(C)cc2)cc1C (stereo unspecified),0,-5,0,-7,/,/,
CCOc1ccccc1N1CCN(Cc2ccoc2)CC1,0,2,0,53*,4,-2,
CCN1CCCC1CNCC(O)COc1ccccc1 (stereo unspecified),0,2,-1,56*,-12,-7,
CC(=O)Nc1ccc(Nc2cc(C)nc(Nc3cnccn3)n2)cc1,0,-24,1,5,/,/,
O=[N+]([O-])c1cc(C2C=C(c3ccc(Cl)cc3)Nc3nnnn32)ccc1Cl (stereo unspecified),0,0,-1,65*,8,7,
Cc1nn(C)c(C)c1-c1cccc(C(N)=O)c1,0,0,0,-5,/,/,
CN(C)CCS(=O)c1cc(-c2cn[nH]c2)ccc1NC(=O)[C@H]1Cc2cc(F)ccc2CN1 (stereo partly specified),0,1,0,56*!,72*,4,AlphaScreen DR=>6.5
Cc1ccc(NC(=O)COC(=O)c2cc[n+]([O-])cc2)cc1C,0,-18,3,77*,-5,-7,
CCCS(=O)(=O)N1CCN(Cc2ccc(OC)c(OC)c2OC)CC1,0,-1,0,52*,7,7,
O=C1N[C@@H](Cc2ccc(Cl)cc2)C(=O)N2CCN(C(=O)NCc3ccccc3)C[C@H]12,0,10,1,73*,71*,-14,AlphaScreen DR=>6.5
O=C(N/N=C/c1cc(O)ccc1Br)c1cccnc1,-1,66*,1,59*,88*,100*,
CCOC(=O)C(=O)Nc1sc(C(=O)N2CCOCC2)c(C)c1C#N,1,-2,1,71*,-6,-2,
CC(C)(C)c1ccc(C(=O)Nc2ccc3oc(-c4ccc(C(C)(C)C)cc4)nc3c2)cc1,0,-7,1,9,/,/,
COc1cc2ccc(=O)oc2cc1O,0,7,-1,2,/,/,
O=C(CNC1CCCCC1)Nc1ccc(C(=O)N2CCCCC2)cc1,0,0,0,53*,7,14,
COc1cc(/C=N/NC(=O)c2cc(C)[nH]n2)c(Br)c(Br)c1O,0,4,1,17,/,/,
O=[N+]([O-])c1cccc(CN2CCC(N3CCN(Cc4ccccc4)CC3)CC2)c1,0,-6,-1,23,/,/,
COc1ccccc1N1CCN(C(=O)CN2CCN(C)CC2)CC1,0,14,5,54*,2,-1,
COc1cc(/C=C/C(=O)OCC(=O)NNC(=O)c2ccc(F)cc2)ccc1O,0,5,3,-4,/,/,
COc1ccc(C(=O)N2CCN=C2SCc2ccccc2)cc1OC,0,-8,1,-10,/,/,
CCOCCCNC(=O)c1c(N)n(CCc2ccccc2)c2nc3ccccc3nc12,0,5,1,-18,/,/,
COc1ccccc1C1CN(CCNC(=O)c2ccc(C(C)=O)cc2)Cc2ccccc2O1 (stereo unspecified),0,0,-1,-4,/,/,
CC1c2cccn2CCN1S(=O)(=O)c1c(Cl)cccc1Cl (stereo unspecified),0,3,0,16,/,/,
SMILES,FBW7 activator,TEAD-YAP block,GPR151 activ,MITF primary,MITF inh conf,AlphaScreen intf2,others
CC(c1ccccn1)N(CCN(C)C)C(=S)Nc1cccc(F)c1 (stereo unspecified),-2,4,2,88*,42*,96*,
CCOc1ccccc1C1CC(=O)NC(SCC)=C1C#N (stereo unspecified),0,7,0,12,/,/,
O=C(/C=C/c1ccco1)Nc1cccc(NC(=O)/C=C/c2ccco2)n1,0,-48,-1,82*,49*,1,AlphaScreen DR=>6.7
Clc1cc2c(c3ncccc13)OCN(Cc1ccccn1)C2,-1,5,1,114*,65*,88*,
C=CCn1c2cc(C)sc2c2cnn(Cc3nccc(OC)c3OC)c(=O)c21,0,7,0,5,/,/,
CCOc1ccc(/C=N\NC(=O)COc2ccccc2Cl)c(O)c1,0,-6,5,3,/,/,
CC(NS(=O)(=O)c1cc(Cl)ccc1Cl)C(=O)NC1CCCCC1 (stereo unspecified),0,2,-1,57*,-4,1,
Nc1nonc1-n1nnc(C(=O)N/N=C/c2ccccc2[N+](=O)[O-])c1CN1CCOCC1,0,7,-1,4,/,/,
COc1ccc2c3c(cccc13)C(=O)N(C)C2=O,0,-5,0,67*,76*,1,AlphaScreen DR=>6.5
CC1(C(=O)N/N=C/c2cccnc2)CC1(Cl)Cl (stereo unspecified),0,6,0,60*,-19,0,
COc1ccc2c(c1)CC(C(=O)Nc1ccc(-c3cn[nH]c3)cc1C(=O)N(C)OC)CO2 (stereo unspecified),0,-8,-3,51*,51*,13,AlphaScreen DR=>6.5
CN(C)CCn1nnnc1SCC1=C(C(=O)O)N2C(=O)[C@@H](NC(=O)Cc3csc(N)n3)[C@H]2SC1,0,3,-2,68*!,87*,25,AlphaScreen DR=4.9*
CCc1ccc(CN2CCN(Cc3ccco3)CC2)cc1,0,-5,1,71*,12,21,
O=C(O)c1cc(-c2ccco2)nc2ccccc12,0,11,4,55*,57*,18,AlphaScreen DR=>7.6
O=C1N/C(=C/c2cccn2-c2ccccc2)C(=O)N1Cc1ccccc1F,0,13,-1,55*,3,0,
COc1ccc(-n2ncc3c(Nc4ccc(C)cc4C)ncnc32)cc1,0,-30,-1,6,/,/,
c1ccc(OCc2nnc3sc(-c4cccnc4)nn23)cc1,0,1,1,64*,7,14,
CC1(C)CC2CC(C)(CN2C(=O)COC(=O)c2cc(=O)[nH]c(=O)[nH]2)C1 (stereo unspecified),0,6,0,20,/,/,
CCCS(=O)(=O)N1CCN(Cc2nc3ccc(OC)cc3[nH]2)CC1,0,-10,2,66*,1,21,
C(=N\Nc1nnnn1-c1cccc2ccccc12)/c1ccc(OCc2ccccn2)cc1,0,14,0,69*,-2,9,
O=C1c2ccccc2C(=O)c2c(OS(=O)(=O)O)cccc21,0,-24,0,-1,/,/,
O=C(c1ccccc1F)N(Cc1ccccc1)c1ccccn1,0,11,0,71*,8,18,
N#CCn1c(COC(=O)C23CC4CC(CC(O)(C4)C2)C3)nc2ccccc2c1=O,0,6,1,-6,/,/,
C=CCNS(=O)(=O)c1ccc(S(=O)(=O)N2CCCCCC2)cc1,0,-2,-1,7,/,/,
